# Experimental data reported in PMC7822874, “Chemoprotective antimalarials identified through quantitative high-throughput screening of Plasmodium blood and liver stage parasites” (Scientific Reports, 2021).
# Where two headings read alike, the source gives them in different places.
# System: P. berghei-ANKA-GFP-LucCON liver stage parasites in HepG2-A16-CD81EGFP cells
# Conditions: 48 h
Compound,% viability (3 µM),% viability (1 µM)
COc1cccc(OCCn2cc(C(=O)c3ccco3)c3ccccc32)c1 [MLS000050800],1.234,–
COc1ccc(OCCn2cc(C(=O)c3ccco3)c3ccccc32)cc1 [NCGC00101886],1.13,1.363
